Assay outcomes as filed in PubChem.
Most compounds without a hit are left out; they make up all but 12% or so of the library.
LASV entry inh = Lassa virus entry inhibition. Lassa virus pseudotype entry inhibition, cell reporter. Potency, µM (doses to about 37.9 µM), usual class: inhibitors. 1.2% of 300,000 active; calls by dose curve; tested in HEK293 cells; note: nearly all actives have a fitted effect of over 50% in size
Shiga inhibitor = Shiga toxin inhibition. Vero cells, Shiga toxin protein synthesis inhibition reporter. inhibition, % at 38.7 µM. 9.2% of 290,000 active; in the data active = inhibition mostly above about 28%, no sharp cut-off; inactive = mostly below about 43%
Marburg entry inh = inhibitors of Marburg virus binding or cell entry; Marburg virus pseudotyped entry inhibition, cell reporter; Potency, µM (titrated, usually from 37.8 µM), actives largely listed as inhibitors; 1.8% of 300,000 active; calls by dose curve; tested in HEK293 cells
Cycloheximide cs = counter-screen for Shiga toxin inhibitors: cycloheximide protein synthesis inhibition. cell reporter, cycloheximide protein synthesis inhibition counterscreen. 12% of 300,000 active. AID 2314. max response, %; in the data active = max response mostly above about 13%, no sharp cut-off; inactive = mostly below about 14%; note: read at 38.3 µM for the half of the compounds with a filed dose
Hits are given with their value.

`COc1cccc(NC(=O)NCCC2=CCCCC2)c1` gave Shiga inhibitor 74 and Cycloheximide cs 19.
Screening O=C(NC1=NCCS1)c1ccc(C(F)(F)F)cc1 returned Shiga inhibitor 95.7 and Cycloheximide cs 33.7.
Cc1ccc(NC(=O)c2ccc(Cl)c(NC(=O)c3cccs3)c2)cc1 was read as Shiga inhibitor inactive and Cycloheximide cs 52.6.
`COc1ccccc1NC(=O)C1=C(C)Nc2nc(SCc3ccccc3Cl)nn2C1c1ccccn1` (centres undefined) gave LASV entry inh inactive and Marburg entry inh inactive.
`O=C(Cn1c(=O)oc2cc(Cl)ccc21)Nc1cccc(C(F)(F)F)c1` gave LASV entry inh inactive.
`CC(=O)Nc1ccc(NC(=O)c2ccc(-c3ccccc3Cl)o2)cc1` gave LASV entry inh inactive and Marburg entry inh inactive.
Screening COc1ccc(C(=O)N(C)C2CCCc3ccccc32)cc1OC1CCN(C(C)C)CC1 (centres undefined) returned LASV entry inh inconclusive, Shiga inhibitor inactive, Marburg entry inh inactive and Cycloheximide cs inactive.
For COC(=O)c1ccc(COC(=O)CNC(=O)c2ccc(-c3ccccc3)cc2)cc1 the results were LASV entry inh inactive, Shiga inhibitor 46, Marburg entry inh inactive and Cycloheximide cs 68.
For O=C(Nc1cccnc1)Nc1ccc2c(c1)OCO2 the results were LASV entry inh inactive, Shiga inhibitor 88, Marburg entry inh inactive and Cycloheximide cs 43.
Screening CCCc1ccc2oc(C(=O)N3CCNC(=O)C3CC(=O)OC)c(C)c2c1 (centres undefined) returned LASV entry inh inactive, Shiga inhibitor inactive, Marburg entry inh inactive and Cycloheximide cs 19.3.
Screening O=C(COc1ccccc1)Nc1ccc(-c2nnc(-c3ccco3)o2)cc1 returned LASV entry inh inactive, Shiga inhibitor inactive, Marburg entry inh inactive and Cycloheximide cs inactive.
`COc1ccc(N2CCN(C(=O)CSc3ncccc3-c3nc4ccccc4[nH]3)CC2)cc1` gave LASV entry inh inactive, Shiga inhibitor inactive, Marburg entry inh inactive and Cycloheximide cs 21.
Screening Brc1ccc(-c2nnc(Cc3ccccc3)o2)cc1 returned Shiga inhibitor 81 and Cycloheximide cs 58.
For CCC(C(=O)N(C)Cc1ccccc1)n1nc(C)c2sc3ccccc3c2c1=O (centres undefined) the results were LASV entry inh inactive and Marburg entry inh inactive.
For CCOC(=O)c1ccc(NC(=O)CSc2nc(-c3cccs3)cc(C(F)(F)F)c2C#N)cc1 the results were LASV entry inh inactive, Shiga inhibitor inactive, Marburg entry inh inactive and Cycloheximide cs inactive.
Screening CCN(CC)c1ccc(NC(=O)COCc2cc(-c3ccc4c(c3)OCO4)on2)c(C)c1 returned LASV entry inh inactive.
`Cc1oc(-c2ccccc2F)nc1CSCC(=O)NC1CCC(C)CC1` (centres undefined) gave LASV entry inh inactive, Shiga inhibitor inactive, Marburg entry inh inactive and Cycloheximide cs inactive.
`Cc1cc2c(sc3ccccc32)c(C)n1` gave LASV entry inh inactive, Shiga inhibitor inactive, Marburg entry inh inactive and Cycloheximide cs inactive.
`COc1ccc(-c2c(C)nn3c(N4CCN(c5cc(Cl)ccc5C)CC4)cc(C)nc23)cc1OC` gave LASV entry inh inactive and Marburg entry inh inactive.
CC(=O)N1CCN(C(=O)CNC(=O)c2ccc(Br)o2)CC1 was read as LASV entry inh inactive, Shiga inhibitor inactive, Marburg entry inh inactive and Cycloheximide cs inactive.
O=C(CNC(=O)c1ccccc1F)c1ccccc1 was read as Shiga inhibitor inactive and Cycloheximide cs 34.5.
For Cc1cc(C)c2c(CN(Cc3ccccc3)Cc3ccccc3)cc(=O)oc2c1 the results were LASV entry inh 22µM.
Screening Cc1ccc(C2=N/C(=C\c3c(C)nn(-c4ccccc4)c3N3CCCC3)C(=O)O2)cc1 returned LASV entry inh inactive, Shiga inhibitor inactive, Marburg entry inh inactive and Cycloheximide cs inactive.
CCN(c1ccc(C)cc1C)S(=O)(=O)c1nnc(NC(=O)c2ccc(F)cc2)s1 was read as LASV entry inh inactive.
CC(=O)c1ccc(S(=O)(=O)N(Cc2cc3cc4c(cc3[nH]c2=O)OCCO4)CC2CCCO2)cc1 (centres undefined) was read as LASV entry inh inactive, Shiga inhibitor 92.7, Marburg entry inh inactive and Cycloheximide cs 37.3.
Nc1c(C(=O)Nc2ccccc2)c2nc3ccccc3nc2n1-c1ccc(O)cc1 was read as Shiga inhibitor inactive and Cycloheximide cs inactive.
`CN(C)S(=O)(=O)c1cccc(NC(=S)N/N=C/c2ccco2)c1` gave Shiga inhibitor inactive and Cycloheximide cs 14.
Screening COc1ccc(C(=O)N2CCNC(=O)C2)cc1S(=O)(=O)Nc1ccc(Br)cc1 returned LASV entry inh inactive and Marburg entry inh inactive.
Screening COc1ccc(Cc2nc3ccc(C(=O)N4CCCC4)cc3o2)cc1OC returned LASV entry inh inconclusive, Shiga inhibitor 36.5, Marburg entry inh inconclusive and Cycloheximide cs inactive.
`Cc1cc(C)n(-c2cc(-n3nc(C)cc3C)ncn2)n1` gave LASV entry inh inactive, Shiga inhibitor inactive, Marburg entry inh inactive and Cycloheximide cs inactive.
`COc1ccc(CCNC(=O)CCCCCn2c(=O)[nH]c3cc(OC)c(OC)cc3c2=O)cc1OC` gave LASV entry inh inactive and Marburg entry inh inactive.
Screening O=C(Nc1ccc(Br)cc1)c1cnc[nH]1 returned Shiga inhibitor 64 and Cycloheximide cs 39.
For O=C(NCC(c1cccnc1)N1CCc2ccccc21)c1cccc(F)c1 (centres undefined) the results were LASV entry inh inactive.
`O=C(Nc1ccc(Oc2ccccc2)nc1)C1CCCCN1Cc1cccc(O)c1` (centres undefined) gave LASV entry inh inconclusive, Shiga inhibitor inactive, Marburg entry inh inconclusive and Cycloheximide cs inactive.
`OCCNCCCCOc1ccc(OCc2ccccc2)cc1` gave LASV entry inh inconclusive, Shiga inhibitor 86, Marburg entry inh inconclusive and Cycloheximide cs 34.
For CCN1/C(=C/C(C)=C/c2sc3ccccc3[n+]2CC)Sc2ccccc21 the results were LASV entry inh 1.1µM, Shiga inhibitor inactive, Marburg entry inh 1.6µM and Cycloheximide cs inactive.
Screening COC(=O)Nc1nc(-c2ccccc2)c(C(=O)c2ccccc2)s1 returned LASV entry inh 3.2µM, Shiga inhibitor inactive, Marburg entry inh inconclusive and Cycloheximide cs inactive.
For O=C(Nc1ccccc1)c1cc2ccc3ccccc3c2s1 the results were LASV entry inh inactive, Shiga inhibitor 92, Marburg entry inh inconclusive and Cycloheximide cs 47.
For Cc1ccc(NC(=O)Cn2c(=O)n(CC(=O)NCCc3ccccc3)c(=O)c3ccccc32)cc1 the results were LASV entry inh inactive and Marburg entry inh inactive.
Screening COc1ccc(/C(C)=N/NC(=O)C2CC2)cc1 returned LASV entry inh inactive, Shiga inhibitor 42, Marburg entry inh inactive and Cycloheximide cs inactive.
Screening CCOc1ccc2nc(SCc3ccc(F)cc3)sc2c1 returned LASV entry inh inactive, Shiga inhibitor 35.6, Marburg entry inh inactive and Cycloheximide cs 37.2.
Screening Cc1ccc(CNc2ccc(O)cc2)cc1 returned LASV entry inh inconclusive, Shiga inhibitor inactive, Marburg entry inh inconclusive and Cycloheximide cs inactive.
`Nc1ccccc1C#Cc1ccccc1` gave Shiga inhibitor 88.5 and Cycloheximide cs 64.3.
`Cc1nc2ccccc2c(=O)n1NC(=O)Cc1ccc([N+](=O)[O-])cc1` gave LASV entry inh inactive, Shiga inhibitor inactive, Marburg entry inh inactive and Cycloheximide cs inactive.
